# Laboratory results from the supplement of paper PMC9177965.
# “And” between values parts separate entries of the source, which are not always exact repeats. Equal values may be shown once.
# Experiments:
# [1] = system: HT29 RNF43 G659fs (RNF43 659mut, CRISPR-edited); experiment: cell viability activity relative to DMSO (negative = inhibition); higher = more viable cells (less growth inhibition); settings: 5 µM; 96 h
# Experimental: (§1)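 Broad Repurposing Library primary screen at a single dose of 5 uM. HT29 sg-Ctrl and HT29 RNF43 G659fs CRISPR-edited isogenic cells were seeded at 2500 cells/well in 384-well plates in duplicate and treated for 96 h. Viability was read by CellTiter-Glo and reported as % activity relative to DMSO, with MG132 as the positive control (negative = growth inhibition).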
# [2] = system: HT29 sg-Ctrl (RNF43 wildtype); experiment: as above; settings: 5 µM; 96 h
# Experimental: as §1
compound,measurement,setting,value
C[C@]1(O)C[C@@H](c2nc(-c3ccc4ccc(-c5ccccc5)nc4c3)c3c(N)nccn32)C1,cell viability activity,[1],-32.5%
same,cell viability activity,[2],-26.2%
CN(C)c1ccc(C(=O)NCCCCCCC(=O)NO)cc1,cell viability activity,[1],-84.4%
same,cell viability activity,[2],-82%
CN1CCC[C@@H]1Cc1c[nH]c2ccc(CCS(=O)(=O)c3ccccc3)cc12,cell viability activity,[1],-25.1%
same,cell viability activity,[2],-27.2%
Cn1cncc1[C@@](N)(c1ccc(Cl)cc1)c1ccc2c(c1)c(-c1cccc(Cl)c1)cc(=O)n2C,cell viability activity,[1],-30.6%
same,cell viability activity,[2],-33.3%
Cc1ccc(S(=O)(=O)C=CC#N)cc1,cell viability activity,[1],-98.8%
same,cell viability activity,[2],-97.7%
CN(C)C(=O)c1cc2cnc(Nc3ccc(N4CCNCC4)cn3)nc2n1C1CCCC1,cell viability activity,[1],-26%
same,cell viability activity,[2],-39.7%
CC(C)(C)c1cc(NC(=O)Nc2ccc(-c3cn4c(n3)sc3cc(OCCN5CCOCC5)ccc34)cc2)no1,cell viability activity,[1],-46.2%
same,cell viability activity,[2],-40.7%
C[C@H]1O[C@@H](O[C@H]2CC[C@@]3(C)[C@H](CC[C@@H]4[C@@H]3C[C@@H](O)[C@]3(C)[C@@H](C5=CC(=O)OC5)CC[C@]43O)C2)C[C@H](O)[C@@H]1O[C@H]1C[C@H](O)[C@H](O[C@H]2C[C@H](O)[C@H](O[C@@H]3O[C@H](CO)[C@@H](O)[C@H](O)[C@H]3O)[C@@H](C)O2)[C@@H](C)O1,cell viability activity,[1],-90.5%
same,cell viability activity,[2],-91.5%
CC(C)=CCC/C(C)=C/CC/C(C)=C/CSc1ccccc1C(N)=O,cell viability activity,[1],-26.6%
same,cell viability activity,[2],-6.13%
CC(C)c1cc(C(=O)N2Cc3ccc(CN4CCN(C)CC4)cc3C2)c(O)cc1O,cell viability activity,[1],-91.7%
same,cell viability activity,[2],-88.3%
CC(C=CC(=O)NO)=CC(C)C(=O)c1ccc(N(C)C)cc1 (stereo not drawn),cell viability activity,[1],-95.2%
same,cell viability activity,[2],-94.9%
OC[C@H]1O[C@@H](Oc2cc(O)cc(/C=C/c3ccc(O)cc3)c2)[C@H](O)[C@@H](O)[C@@H]1O,cell viability activity,[1],-34.4%
same,cell viability activity,[2],-36%
O=C(NO)c1cnc(N2CCN(S(=O)(=O)c3ccc4ccccc4c3)CC2)nc1,cell viability activity,[1],-64.4%
same,cell viability activity,[2],-48.5%
O=C(NOC[C@H](O)CO)c1ccc(F)c(F)c1Nc1ccc(I)cc1F,cell viability activity,[1],-81.1%
same,cell viability activity,[2],-85%
c1cncc(CN2CCC(n3ncc4c(N5CCOCC5)nc(-c5ccc6[nH]ccc6c5)nc43)CC2)c1,cell viability activity,[1],-74.3%
same,cell viability activity,[2],-75.2%
CCc1cccc(CC)c1NC(=O)N1Cc2[nH]nc(NC(=O)c3ccc(N4CCN(C)CC4)cc3)c2C1,cell viability activity,[1],-46.8%
same,cell viability activity,[2],-21.2%
NC(=O)Nc1cc(-c2cccc(F)c2)sc1C(=O)N[C@H]1CCCNC1,cell viability activity,[1],-79.6%
same,cell viability activity,[2],-32.6%
NC1(Cc2ccc(Cl)cc2)CCN(c2ncnc3[nH]ccc23)CC1,cell viability activity,[1],-39.2%
same,cell viability activity,[2],-20.8%
COC(=O)C[C@](O)(CCCC(C)(C)O)C(=O)O[C@@H]1C(OC)=C[C@]23CCCN2CCc2cc4c(cc2[C@H]13)OCO4,cell viability activity,[1],-92.7%
same,cell viability activity,[2],-86.7%
COc1cc(OC)cc(N(CCNC(C)C)c2ccc3ncc(-c4cnn(C)c4)nc3c2)c1,cell viability activity,[1],-70.3%
same,cell viability activity,[2],-64.7%
CN1CCN(CCOc2cc(OC3CCOCC3)c3c(Nc4c(Cl)ccc5c4OCO5)ncnc3c2)CC1,cell viability activity,[1],-54.8%
same,cell viability activity,[2],-58.9%
CN(C)C/C=C/C(=O)Nc1ccc(C(=O)Nc2cccc(Nc3ncc(Cl)c(-c4c[nH]c5ccccc45)n3)c2)cc1,cell viability activity,[1],-87.2%
same,cell viability activity,[2],-86.4%
CCCOc1ccc2[nH]c(NC(=O)OC)nc2c1,cell viability activity,[1],-69.6%
same,cell viability activity,[2],-55.8%
Cc1c(-c2ccc(O)cc2)n(Cc2ccc(OCCN3CCCCCC3)cc2)c2ccc(O)cc12,cell viability activity,[1],-67.2%
same,cell viability activity,[2],-93.1%
Oc1ccc(CC2NCCc3cc(O)c(O)cc32)cc1 (stereo not drawn),cell viability activity,[1],-63.7%
same,cell viability activity,[2],-66.3%
CC(C)(N)c1cc(C(=O)N[C@@H]2CCc3ccc(Oc4ccnc5c4CCC(=O)N5)cc3C2)cc(C(F)(F)F)c1,cell viability activity,[1],-57.8%
same,cell viability activity,[2],-59.3%
O=C(c1ccc(F)c(F)c1Nc1ccc(I)cc1F)N1CC(O)([C@@H]2CCCCN2)C1,cell viability activity,[1],-86.8%
same,cell viability activity,[2],-88.9%
C=CC(=O)Nc1cc(Nc2nccc(-c3cn(C)c4ccccc34)n2)c(OC)cc1N(C)CCN(C)C,cell viability activity,[1],-82.3%
same,cell viability activity,[2],-50.6%
NC1(c2ccc(-c3nc4ccn5c(=O)[nH]nc5c4cc3-c3ccccc3)cc2)CCC1,cell viability activity,[1],-42.7%
same,cell viability activity,[2],-39.4%
C[C@H]1[C@H](OC(=O)CCC(=O)O)O[C@@H]2O[C@@]3(C)CC[C@H]4[C@H](C)CC[C@@H]1[C@@]24OO3,cell viability activity,[1],-42.8% and -37.2%
same,cell viability activity,[2],-35.1% and -16.8%
CC(=O)O[C@H]1C(=O)[C@@]2(C)[C@H]([C@H](OC(=O)c3ccccc3)[C@]3(O)C[C@H](OC(=O)[C@H](O)[C@@H](NC(=O)c4ccccc4)c4ccccc4)C(C)=C1C3(C)C)[C@]1(OC(C)=O)CO[C@@H]1C[C@@H]2O,cell viability activity,[1],-58.4% and -50%
same,cell viability activity,[2],-54.2% and -52.9%
CCCCC/N=c1\ccn(Cc2ccccc2)c2ccccc12,cell viability activity,[1],-62.5%
same,cell viability activity,[2],-45.4%
Cc1cc(-c2cc(O)ccc2Cl)cc2nnc(Nc3ccc(OCCN4CCCC4)cc3)nc12,cell viability activity,[1],-41.1%
same,cell viability activity,[2],-76.9%
C[C@H]1O[C@H](O[C@H]2[C@H](O)[C@@H](O)[C@@H](O[C@H]3[C@H](O)[C@@H](O)C(O)O[C@@H]3CO)O[C@@H]2CO)[C@H](O)[C@@H](O)[C@@H]1N[C@H]1C=C(CO)[C@@H](O)[C@H](O)[C@H]1O (stereo partly drawn),cell viability activity,[1],-83.5%
same,cell viability activity,[2],-86.3%
Clc1ccc2c(c1)CCc1cccnc1C2=C1CCNCC1,cell viability activity,[1],-39.8%
same,cell viability activity,[2],-28.4%
CCc1c(O)cc(O)c(C(=O)c2ccc(OCCN3CCOCC3)c(OC)c2)c1CC(=O)N(CCOC)CCOC,cell viability activity,[1],-93%
same,cell viability activity,[2],-90%
c1ccc2c(CCNc3ccc(Nc4ccncc4)cc3)c[nH]c2c1,cell viability activity,[1],-93.4%
same,cell viability activity,[2],-90.3%
C/C(=N/Nc1nnc2c(n1)[nH]c1c(C)cccc12)c1ccccn1,cell viability activity,[1],-87.6%
same,cell viability activity,[2],-86.8%
C#C[C@]1(O)CC[C@H]2[C@@H]3CCC4=C(CCC(=O)C4)[C@H]3CC[C@@]21C,cell viability activity,[1],-62.8%
same,cell viability activity,[2],-59.4%
COc1c(C)c2c(c(O)c1C/C=C(\C)CCC(=O)O)C(=O)OC2,cell viability activity,[1],-22.3%
same,cell viability activity,[2],-27.7%
C[C@H](Nc1ncnc2nc[nH]c12)c1cc2cccc(Cl)c2c(=O)n1-c1ccccc1,cell viability activity,[1],-24.4%
same,cell viability activity,[2],-24.3%
O=C1NCN(c2ccccc2)C12CCN(CCCC(c1ccc(F)cc1)c1ccc(F)cc1)CC2,cell viability activity,[1],-27.2%
same,cell viability activity,[2],-69.5%
CC(C)CCN1c2nc(Nc3cc(F)c(O)c(F)c3)ncc2N(C)C(=O)C1C (stereo not drawn),cell viability activity,[1],-29.4%
same,cell viability activity,[2],4.41%
Cc1nc(Nc2ncc(C(=O)Nc3c(C)cccc3Cl)s2)cc(N2CCN(CCO)CC2)n1,cell viability activity,[1],-65.9%
same,cell viability activity,[2],-60.3%
COc1ccc(CCCOC(Cn2ccnc2)c2ccc(OC)cc2)cc1 (stereo not drawn),cell viability activity,[1],-67.2%
same,cell viability activity,[2],-31.3%
CCOc1ccccc1OC(c1ccccc1)C1CNCCO1 (stereo not drawn),cell viability activity,[1],-30.5%
same,cell viability activity,[2],-58.7%
Cc1csc(-c2nnc(Nc3ccc(Oc4ncccc4-c4ccnc(N)n4)cc3)c3ccccc23)c1,cell viability activity,[1],-28.2%
same,cell viability activity,[2],-46.6%
Cn1cc(-c2ccc(S(=O)(=O)n3ccc(/C=C/C(=O)Nc4ccccc4N)c3)cc2)cn1,cell viability activity,[1],-62.6%
same,cell viability activity,[2],-63.3%
COC(=O)C1=C(C#N)NC(C)=C(C(=O)OC(C)C)C1c1cccc([N+](=O)[O-])c1 (stereo not drawn),cell viability activity,[1],-44.7%
same,cell viability activity,[2],-65.8%
CN[C@H]1CN(c2ccc3c(=O)c(C(=O)O)cn(-c4nccs4)c3n2)C[C@@H]1OC,cell viability activity,[1],-60.3%
same,cell viability activity,[2],-30.9%
CNC(=O)c1c(F)cccc1Nc1nc(Nc2cc3c(cc2OC)CCN3C(=O)CN(C)C)nc2[nH]ccc12,cell viability activity,[1],-31.8%
same,cell viability activity,[2],-35%
Nc1ccn([C@@H]2O[C@H](CO)[C@@H](O)C2(F)F)c(=O)n1,cell viability activity,[1],-63.6%
same,cell viability activity,[2],-67.1%
CC(C)C[C@H](NC(=O)[C@H](CCc1ccccc1)NC(=O)CN1CCOCC1)C(=O)N[C@@H](Cc1ccccc1)C(=O)N[C@@H](CC(C)C)C(=O)[C@@]1(C)CO1,cell viability activity,[1],-97.1%
same,cell viability activity,[2],-96.6%
CCn1c2ccccc2c2cc(Nc3ccnc(NCCCN4CCOCC4)n3)ccc21,cell viability activity,[1],-79.7%
same,cell viability activity,[2],-84.9%
CC[C@@H](C(=O)[C@@H](C)[C@@H](O)[C@H](C)CCc1ccc(C)c(O)c1C(=O)O)[C@H]1O[C@](CC)([C@H]2CC[C@](O)(CC)[C@H](C)O2)C[C@@H]1C,cell viability activity,[1],-65.8%
same,cell viability activity,[2],-42.9%
COCCOc1ccc2c(c1)ncn2-c1ccc2cccc(N3CCC(N)CC3)c2n1,cell viability activity,[1],-93.4%
same,cell viability activity,[2],-94.6%
CC1=NN(c2ccc(C(=O)O)cc2)C(=O)/C1=C\c1ccc(-c2cc(C)c(C)cc2[N+](=O)[O-])o1,cell viability activity,[1],-62.3%
same,cell viability activity,[2],-79.6%
CCCCCCCCCc1ccc(OCCOCCOCCOCCOCCOCCOCCOCCOCCO)cc1,cell viability activity,[1],-55.9%
same,cell viability activity,[2],-22.3%
COc1cccc2cc(-c3nc([C@H]4CC[C@H](C(=O)O)CC4)n4ncnc(N)c34)[nH]c12,cell viability activity,[1],-50.5%
same,cell viability activity,[2],-27.5%
